Compound activity as filed in PubChem.
The full list was thinned out, with hits kept by preference.
DUSP3 inh = VHR1 phosphatase inhibitors, primary screen, biochemical, colorimetric, HTS; recombinant VHR phosphatase, colorimetric substrate read-out; Dual specificity protein phosphatase 3 (Homo sapiens), P51452; inhibition, % at 20 µM; 50,000 tested, 0.7% active; in the data active = inhibition above about 60%
Target sequence (P51452 whole entry, looked up): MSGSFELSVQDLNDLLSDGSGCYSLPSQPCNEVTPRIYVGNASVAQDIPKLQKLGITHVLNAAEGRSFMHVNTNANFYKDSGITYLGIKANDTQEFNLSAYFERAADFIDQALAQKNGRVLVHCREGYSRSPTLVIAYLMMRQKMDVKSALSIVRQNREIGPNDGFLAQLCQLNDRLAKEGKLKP
Numbers without * were called inactive.

SMILES	DUSP3 inh
Cc1cc(OCC(=O)Nc2ccccn2)cc(C)c1Cl	-7.7
CCOc1ccccc1NC(=O)c1ccccc1	-15.2
O=C(Nc1ccccc1C(=O)Nc1ccc(Br)cc1)c1ccco1	-4.4
COc1ccc2c(c1)N(C(=O)CN1C(=O)c3ccccc3C1=O)C(C)(C)c1ssc(=S)c1-2	-13.9
O=C1OC(OCc2ccccc2)(c2ccccc2)c2ccccc21 (stereo unspecified)	-5.2
CC(=O)Nc1ccc(NC(=S)Nc2ccccc2)cc1	7.3
C=CCN1C(=O)/C(=C\c2ccc(-c3ccc([N+](=O)[O-])cc3)o2)C(=O)NC1=S	62.0*
O=C1CC(O)(C(F)F)Oc2ccccc21 (stereo unspecified)	-14.4
COc1ccccc1NC1=C(Cl)C(=O)N(c2cccc(C)c2)C1=O	-7.5
CC1=C(C(=O)OC(C)C)C(c2ccc(Br)cc2)C2=C(CC(c3ccc(Cl)cc3)CC2=O)N1 (stereo unspecified)	-19.4
COc1ccc(CCN/C(C)=C/c2oc3ccc(O)cc3c2[N+](=O)[O-])cc1OC	-9.5
Cc1cc(C)c2nc3s/c(=C\c4ccccc4)c(=O)n3c2c1	-20.2
COc1ccc(/C=C2\SC(=O)N(CCC(=O)Nc3cccc(C)c3)C2=O)cc1OC	79.6*
O=c1[nH]c(=S)n(-c2ccc(Cl)c(Cl)c2)c(O)c1/C=C1\C=CC=N1	2.7
Cc1onc(-c2c(Cl)cccc2Cl)c1C(=O)Nc1cc(Cl)ccc1Cl	-5.6
Cc1cccc(NC(=O)c2c(NC(=O)C(C)(C)C)sc3c2CCCC3)c1	87.9*
CC1CN(CN2C(=O)C(=O)c3ccccc32)CC(C)O1 (stereo unspecified)	-10.4
Cc1oc2c(cc(O)c3ccccc32)c1C(=O)c1ccc(Cl)cc1	14.5
CC(C)(C)c1ccc(S(=O)(=O)N/N=C/c2ccc3c(c2)OCO3)cc1	110.8*
CCOc1cc(C2Nc3ccccc3NC3=C2C(=O)CC(c2ccccc2)C3)cc(Br)c1O (stereo unspecified)	98.9*
O=C1C2C(C(=O)N1c1cccc(Cl)c1)N1CCCN1C2c1ccccc1 (stereo unspecified)	-6.9
O=C(Nc1ccc(Cl)cn1)C(c1ccccc1)c1ccccc1	9.7
O=C(COc1ccc2ccccc2c1)NCCc1ccccc1	2.6
C=CCNC(=S)Nc1ccccc1NC(=S)NCC=C	67.3
CC1=C(C(=O)OC(C)C)C(c2cccc(Br)c2)NC(=O)N1 (stereo unspecified)	-14.3
SMILES	DUSP3 inh
O=C(O)CN1C(=O)/C(=C\c2ccc(-c3ccccc3Cl)o2)SC1=S	82.7*
O=C(Nc1ccccc1)Nc1nccs1	4.9
CC(=O)NN1C(=O)/C(=C\c2ccc(O)c([N+](=O)[O-])c2)SC1=S	-0.3
COc1ccc(S(=O)(=O)N/N=C/c2ccc3c(c2)OCO3)cc1	-5.2
Cc1ccc(C(=O)/C=C/c2ccc(-c3ccccc3Br)o2)cc1	28.4
O=C1NC(=S)N(c2cccc(Br)c2)C(=O)/C1=C/c1ccco1	88.6*
CCCOC(=O)c1c(NC(=O)c2cccc(OCC)c2)sc2c1CCC2	-8.2
CCOC(=O)C1NN=C(C(=O)c2ccc(OC)cc2)C1c1ccccc1Cl (stereo unspecified)	0.3
COc1ccccc1/C=C1\SC(=S)N(CCC(=O)OCCN(C)C)C1=O	-7.8
O=C(COc1ccc2ccccc2c1)N1CCN(Cc2ccc(Br)cc2)CC1	14.9
CCOC(=O)c1c(NC(=O)c2ccc(Cl)c([N+](=O)[O-])c2)sc(C(=O)Nc2ccccc2C(F)(F)F)c1C	-5.1
O=C(COc1ccc(Br)cc1)NCc1ccc(F)cc1	-1.8
Cc1[nH]c2ccccc2c1/C=C/c1nc2ccccc2c(=O)n1C	-2.9
Cc1ccc(-c2ccccc2)n1-c1ccc(O)c(C(=O)O)c1	99.4*
Cc1cc(/C=C2\C(=O)NC(=S)N(c3cccc(Br)c3)C2=O)c(C)n1C	-13.4
CCCCOC(=O)c1ccc(NC(=S)NC(=O)c2cccs2)cc1	-1.9
CC(C)c1ccc(/C=C2\SC(=S)NC2=O)cc1[N+](=O)[O-]	79.3*
Cc1ccc(N2NC(=O)/C(=C/c3ccc(-c4ccc5c(c4)COC5=O)o3)C2=O)cc1C	84.9*
CCOC(=O)C(CCCCCOc1ccccc1C(C)(C)C)C(=O)OCC	-6.9
Cc1ccc(S(=O)(=O)N2CCN(C(=O)c3ccc([N+](=O)[O-])cc3)CC2)cc1	63.7
CC(=O)c1ccc(N2C(=O)C3C4C=CC(CC4)C3C2=O)cc1 (stereo unspecified)	-19.6
O=C(Nc1cccc2ccccc12)C1C2CCC3C(CCC21)C3(Cl)Cl (stereo unspecified)	-13.6
CC(=O)c1cccc(NC(=O)c2cccc(OCc3ccccc3)c2)c1	111.5*
O=C1c2cccc3c4ccccc4n(c23)C(=O)C1(O)O	90.4*
CCOC(=O)C1=CN(c2ccc(OCC)cc2)C=C(C(=O)OCC)C1c1cccc(F)c1	-6.5
SMILES	DUSP3 inh
CCCOc1cc(OCCC)c(C#CCN2CCCCC2)cc1C#CCN1CCCCC1	-22.3
COc1ccc(C2CC(=O)C3=C(C2)Nc2ccccc2NC3c2ccncc2)cc1OC (stereo unspecified)	6.8
N/C(=N\[N+](=O)[O-])N/N=C\c1ccc(-c2ccc([N+](=O)[O-])cc2)o1	-1.7
CCCC1=NN2C(=N)/C(=C/c3ccc(-c4ccc(Cl)cc4Cl)o3)C(=O)N=C2S1	9.6
Cc1cccc(Cn2cc(/C=C(\C#N)C(=O)Nc3ccc(F)cc3)c3ccccc32)c1	8.5
O=C1C(=O)N(c2cccc([N+](=O)[O-])c2)C(c2ccc(F)cc2)/C1=C(/O)c1ccccc1 (stereo unspecified)	6.5
Cc1cccc(C2(c3cccc(C)c3)CC2C(=O)NCc2ccccc2)c1 (stereo unspecified)	-9.9
O=C(NC(=S)Nc1ccc2oc3ccccc3c2c1)c1ccccc1	7.0
CCOC(=O)c1c(-c2ccccc2)nn(-c2ccccc2)c1C	-15.7
CCc1ccc2c(c1)C(c1ccccc1)C(=O)O2 (stereo unspecified)	5.9
COc1cc(Br)c(/C=C2\C(=O)NC(=S)N(c3ccccc3)C2=O)cc1OC	0.5
O=C1CC(N2CCN(c3ccccc3Cl)CC2)C(=O)N1c1ccc(Cl)cc1 (stereo unspecified)	-39.4
O=C1NN(c2ccccc2)C(=O)/C1=C\C=C\c1ccccc1	-68.0
C=CCN1C(=O)/C(=C\c2ccc(OCc3ccc(F)cc3)c(OCC)c2)C(=O)NC1=S	74.8*
CC1CN(Cc2ccccn2)CCC1=O (stereo unspecified)	110.9*
Cc1cc(Br)ccc1N1C(=O)/C(=C/c2cc(C)n(C)c2C)C(=O)NC1=S	24.3
CC1(C)C(=O)N(Cc2ccc(Cl)c(Cl)c2)c2ccccc2N1C(=O)c1cccc([N+](=O)[O-])c1	-13.1
CC1CCc2c(sc(NC(=O)c3cccc(C(=O)O)c3)c2C(N)=O)C1 (stereo unspecified)	78.1*
Cc1ccccc1OCC(=O)Nc1cccc(-c2cc3ccccc3oc2=O)c1	-23.0
CC1=C(C(=O)OC(C)C)C(c2ccc(F)c(Br)c2)CC(=O)N1 (stereo unspecified)	117.5*
COc1cc(/C=c2/sc3nc4c(Br)c(C)c(C)cc4n3c2=O)ccc1OCC(=O)O	8.1
O=C(O)C(NS(=O)(=O)c1ccc(Br)cc1)C(O)c1ccccc1 (stereo unspecified)	-14.7
Cc1cc(/C=C2/SC(=S)NC2=O)c(C)n1-c1cccc(Cl)c1	94.8*
CC(C)N1C(=O)c2cccc3c(N4CCCCC4)ccc(c23)C1=O	-24.4
COc1cccc(N2C(=O)CC(N3CCN(C/C=C/c4ccccc4)CC3)C2=O)c1 (stereo unspecified)	-8.2
CCCOc1cccc(C(=O)NCc2ccncc2)c1	-0.1
Cc1cc(C)cc(-n2c(C)cc(C=C3SC(=S)NC3=O)c2C)c1	-5.3
